Gal4-VP16 FLuc – Gal4-VP16 reporter inhibition counter-screen | Drosophila S2 Gal4-VP16 UAS-luciferase, luminescence, 20 h | Potency, µM (top dose mostly 53.6 µM), for inactives: top-dose activity, negative = inhibition, usual class: inhibitors | 310,000 compounds, 3.5% hits;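 note: Gal4-VP16 expression switched on by copper sulfate through the metallothionein promoter; nearly all actives have a fitted effect of over 50% in size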
RORg inh – inhibitors of mouse ROR gamma transcriptional activity; Potency, µM (doses to about 53.6 µM), for the others: top-dose activity change, negative = inhibition, most hits filed as inhibitors; P51450; Drosophila S2 Gal4-RORgamma UAS-luciferase reporter, 20 h; 310,000 compounds, 5.4% hits; note: nearly all actives have a fitted effect of over 60% in size
Target sequence (P51450 whole entry, looked up, the tested form may be a part): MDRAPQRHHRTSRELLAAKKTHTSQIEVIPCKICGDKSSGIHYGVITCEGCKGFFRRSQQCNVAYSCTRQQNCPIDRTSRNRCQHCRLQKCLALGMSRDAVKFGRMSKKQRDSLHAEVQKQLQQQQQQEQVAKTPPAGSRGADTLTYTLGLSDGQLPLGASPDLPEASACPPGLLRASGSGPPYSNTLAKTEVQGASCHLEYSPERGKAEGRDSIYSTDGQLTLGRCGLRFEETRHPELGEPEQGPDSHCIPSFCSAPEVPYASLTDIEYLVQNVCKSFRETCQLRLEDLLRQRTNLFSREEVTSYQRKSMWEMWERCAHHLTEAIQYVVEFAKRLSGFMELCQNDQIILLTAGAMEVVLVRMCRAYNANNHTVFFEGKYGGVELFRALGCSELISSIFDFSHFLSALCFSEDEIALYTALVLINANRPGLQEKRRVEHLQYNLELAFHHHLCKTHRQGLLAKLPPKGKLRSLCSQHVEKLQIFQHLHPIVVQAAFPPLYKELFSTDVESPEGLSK
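Stable Schneider cell line, Gal4 DNA-binding domain fused to ROR gamma, UAS-luciferase. Cmpd 1 hr RT → CuSO4 700 uM final → 20 hr RT → luciferase reagent 10 min → luminescence.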
Tau FP inhib – inhibitors of human tau fibril formation; K18 P301L tau heparin fibrillization, Alexa594 FP, 6 h; Potency, µM (top dose mostly 57.7 µM), for inactives: top-dose activity, negative = inhibition, actives largely listed as inhibitors; 280,000 compounds, 0.39% hits; AID 1468; note: nearly all actives have a fitted effect of over 55% in size
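Steps: dispense K18 P301L tau (15 uM plus 0.24 uM Alexa 594 tracer, final) in pH 7 sodium acetate; add compound; add heparin (20 uM final); incubate 6 hr, 37 C; add ThT (30 uM final); after 1 hr ambient, read FP.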
Tau fluor cs – counter-screen for tau fibril formation inhibitors; tau K18 P301L Alexa594 fluorescence, heparin fibrillization; Potency, µM (highest dose often 57.7 µM), for inactives: top-dose activity change, negative = decrease; 280,000 compounds, 0.93% hits; AID 1463; note: nearly all actives have a fitted effect of over 55% in size
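Human K18 P301L tau (15 uM unlabeled plus 0.24 uM Alexa 594-labeled, final) in 100 mM sodium acetate pH 7 was mixed with compound and 20 uM heparin and incubated 6 hr at 37 C.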
Tau ThT inhib – blocks human tau fibril formation measured by thioflavin T. P10636. Potency, µM (titrated, usually from 57.4 µM), for inactives: at the highest dose activity, negative = inhibition, actives largely listed as inhibitors. recombinant tau K18 P301L, heparin-induced fibrillization, ThT fluorescence. 270,000 compounds, 2.1% hits; note: nearly all actives have a fitted effect of over 55% in size
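ThT emission at 510 nm, taken 1 hr after adding 30 uM dye, quantifies aggregates formed when 20 uM heparin acts on human tau K18 P301L for 6 hr at 37 C.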
Starred values were filed as active, the others as inactive; ? = inconclusive; nt = no result shown; [ ] = remark or other dose. In the library only some 7.3% were active in any assay of this set; here they are far more common. Calls come from the whole dose curve; as a rule, active = well fitted curve in the direction sought with a large enough effect; inconclusive = small, poorly fitted or top-dose-only effect, or another doubt; inactive = no such curve, though single readings can be large; an effect the other way counts as inactive or inconclusive. % is set by controls: 0 for no effect and ±100 for the full control effect; potency is the fitted concentration of half-maximal effect.

SMILES	Gal4-VP16 FLuc	RORg inh	Tau FP inhib	Tau fluor cs	Tau ThT inhib
CC1CCCCN1S(=O)(=O)c1ccc(C(=O)Nc2nnc(C3CC3)o2)cc1 (configuration not stated)	0.32µM*	0.13µM*	nt	nt	nt
COc1cccc(CS(=O)(=O)c2ccccc2)c1	-5%	-13%	-6%	0%	5%
O=C(O)CCN1C(=O)/C(=C\c2cccc(OCC(=O)Nc3ccc(Cl)cc3)c2)SC1=S	5%	?	-4%	-16%	13µM*
CN(c1ccccc1C(=O)O)S(=O)(=O)c1ccc2[nH]c(=O)oc2c1	nt	nt	-9%	-2%	-5%
COc1ccc(NC(=O)CCCn2c(=O)c3cccn3c3ccccc32)c(OC)c1	nt	nt	-8%	-15%	?
Cc1ccc(CNC(=O)c2ccc(OCC(C)C)cc2)n1C	2%	-13%	nt	nt	nt
CN(C)CCn1c(NC(=O)c2ccc(Cl)cc2)nc2ccccc21	1.4µM*	1.1µM*	-6%	-5%	12%
S=c1[nH]nc(-c2cccc(Cl)c2)n1/N=C/c1ccco1	?	?	-10%	?	nt
Cc1ccc(NC(=O)CCn2cnc3onc(-c4ccc(F)cc4)c3c2=O)c(Br)c1	nt	nt	?	-29%	0%
C/C(=N\NC(=O)Cc1csc(N2CCOCC2)n1)c1ccccc1	4%	14%	4%	-10%	-8%
O=c1cnnc(Nc2ccc(Cl)c(C(F)(F)F)c2)[nH]1	-16%	23%	-4%	-6%	-2%
Cc1cc(=O)[nH]c(N2CCCNCC2)n1	-1%	14%	nt	nt	nt
O=C(Nc1nc(N2C(=O)c3ccccc3C2=O)n(-c2ccccc2)n1)c1ccc(F)cc1	?	10µM*	7%	-5%	-4%
CN(C)c1ccc(C(CNS(=O)(=O)c2ccc(Br)cc2)N2CCCC2)cc1 (configuration not stated)	nt	nt	6%	-15%	-7%
COc1cc(CO)ccc1OCC(=O)N1CCc2ccccc21	?	2.5µM*	nt	nt	nt
O=C(/C=C/c1ccccc1)N/C(=C/c1ccccc1)C(=O)N1CCOCC1	0%	26%	-7%	-2%	-2%
Cc1cccc(C(=O)Nc2sc3c(c2C(=O)NC(C)C)CCCC3)c1	nt	nt	-7%	-12%	-15%
CN1C(C(=O)NCc2cccc(C(F)(F)F)c2)CC2Cn3c(nc4cc(Cl)c(Cl)cc43)C21 (configuration not stated)	-15%	?	15%	-1%	-8%
O=C(Nc1ccc(Oc2ccc3ccccc3c2)cc1)c1ccco1	10µM*	-95%	?	?	-9%
CC1CCN(c2nn3c(=O)c(C(=O)NC(C)C)cnc3s2)CC1	nt	nt	-4%	-9%	-5%
CCOCCCNC(=O)CN1C(=O)NC(Cc2c[nH]c3ccccc23)C1=O (configuration not stated)	4%	-19%	nt	nt	nt
COc1ccc(CC(=O)Nc2ccc(-c3cn4ccccc4n3)cc2)cc1	-20%	4%	-2%	-11%	2%
CCOc1ccccc1NC(=O)/C=C/C(N)=O	5.6µM*	4.5µM*	6%	0%	-16%
O=C1N/C(=N/N=C/c2ccco2)SC1Cc1ccccc1 (configuration not stated)	2.5µM*	1µM*	-8%	7%	1%
Oc1ccc(N=Nc2ccccc2C(F)(F)F)c2cccnc12	3.5µM*	3.5µM*	nt	nt	nt
CCOc1ccc(NC(=O)CCCc2cc(-c3ccc(OCC)cc3)on2)cc1	1.3µM*	0.13µM*	-7%	-12%	?
COc1cc(/C=C2/C(=O)NN(c3ccc(C)c(Cl)c3)C2=O)cc([N+](=O)[O-])c1O	-1%	22%	nt	nt	nt
Cc1nn(-c2ccccc2)c(Cl)c1/C=N/Nc1nc2ccccc2n1C	3.5µM*	1.1µM*	4%	?	?
COc1ccccc1N1CCN(C(=S)NC(=O)/C=C/c2ccc(F)cc2)CC1	10µM*	3.5µM*	-1%	?	?
